Screening results: PubChem, National Center for Advancing Translational Sciences (NCATS)
Sampled rows, rich in hits. Any-hit rate of the full collection: about 4.8%.
D3 antag: D3 dopamine receptor (human) antagonism; P35462; D3R cells, DiscoveRx beta-arrestin luminescence, antagonist mode; hits give low values; max response, negative = inhibition, %; 360,000 tested, 2.5% active; in the data active = max response below about -50%; inconclusive = no clear call, values can overlap the other calls; note: % is set by controls: 0 for no effect and ±100 for the full control effect
Target sequence (P35462 whole entry, looked up): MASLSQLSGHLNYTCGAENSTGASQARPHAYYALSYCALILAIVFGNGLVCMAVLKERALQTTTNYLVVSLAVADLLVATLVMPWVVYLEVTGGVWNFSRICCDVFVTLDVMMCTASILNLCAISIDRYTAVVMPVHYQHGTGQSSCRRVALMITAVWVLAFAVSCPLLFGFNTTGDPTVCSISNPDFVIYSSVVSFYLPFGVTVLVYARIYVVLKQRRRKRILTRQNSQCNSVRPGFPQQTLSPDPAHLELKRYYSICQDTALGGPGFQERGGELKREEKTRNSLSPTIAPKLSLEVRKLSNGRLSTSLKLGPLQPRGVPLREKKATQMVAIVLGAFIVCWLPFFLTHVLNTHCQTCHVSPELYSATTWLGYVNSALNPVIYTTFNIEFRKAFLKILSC
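Cells expressing the human receptor were seeded at 1500 cells/well, incubated overnight at 37 degrees C in 5% CO2, then exposed to library compounds with dopamine controls for 90 minutes at 37 degrees C before luminescent detection.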
S2 tox: cell viability loss in ATXN counter-screen; S2 cells (HEK-293 line with an ATXN2-luciferase reporter) viability, CellTiter-Fluor protease fluorescence, 24 h; Potency, µM (doses to about 56.7 µM), hits mostly cytotoxic; 400,000 tested, 0.49% active; AID 651635; note: potency is the fitted concentration of half-maximal effect; nearly all actives have a fitted effect of over 40% in size
DRD3 agonist: agonists of human D3 dopamine receptor. max activation, %. AID 652048. 410,000 tested, 0.58% active. D3R DiscoveRx beta-arrestin cells, luminescence, 90 min. P35462; in the data active = max activation above about 30%; note: 0% is about no effect
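Cells at 1500/well, incubated overnight, then treated with pinned compounds (dopamine as control) for 90 min at 37 degrees C. DiscoveRx reagent added for 30 - 60 minutes at room temperature; luminescence read.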
ATXN2 expr inh: inhibitors of ATXN2 expression | HEK-293 ATXN2-luciferase reporter, luminescence, 24 h | Potency, µM (top dose mostly 57 µM), for inactives: at the highest dose activity change, negative = inhibition, actives largely listed as inhibitors | 360,000 tested, 0.72% active | AID 1745845; note: potency is the fitted concentration of half-maximal effect; % is set by controls: 0 for no effect and ±100 for the full control effect; nearly all actives have a fitted effect of over 55% in size
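ATXN2-luciferase reporter cells (luciferase flanked by upstream and downstream ATXN2 gene portions) were treated 24 h at 37 °C with compounds at up to 57 uM. SteadyGlo luminescence gave expression; GF-AFC fluorescence gave viability.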
HepG2 tox: kills HepG2 cells in TGF-b inhibitor counter-screen. AID 588856. HepG2 CAGA-GFP viability, ATP luminescence, 18 h. 410,000 tested, 0.76% active. Potency, µM (titrated, usually from 46.1 µM), for the others: top-dose activity change, negative = cytotoxicity, most hits filed as cytotoxic; note: potency is the fitted concentration of half-maximal effect
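CellTiter-Glo luminescence gave cytotoxicity after 18 hours at 37 degrees C. The cells were HepG2 CAGA-GFP in 1% FBS DMEM, stimulated with 500 pg/mL TGF-beta after compound addition. %Activity was normalised to no-cell wells (complete cell-killing) and DMSO (no toxicity), and curves were fitted and classified.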
TGFb inhibitor: TGF-b pathway inhibition; HepG2 CAGA-GFP TGF-b/SMAD3 reporter, GFP fluorescence, 18 h; TGF-beta stimulated, 500 pg/mL final; 410,000 tested, 1.2% active; Potency, µM (top dose mostly 46.1 µM), for the others: top-dose activity, negative = inhibition, usual class: inhibitors; AID 588855; note: potency is the fitted concentration of half-maximal effect; % is set by controls: 0 for no effect and ±100 for the full control effect; nearly all actives have a fitted effect of over 65% in size
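Inhibition was scored as loss of TGF-beta-induced (500 pg/mL final, 18 hours, 37 degrees C) GFP in HEPG2 cells carrying a CAGA-GFP reporter, in DMEM with 1% FBS. Well GFP was summed per cell; Activity was normalised to unstimulated and stimulated DMSO wells, then concentration-response fitting.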
Starred values were filed as active, the others as inactive; [ ] = dose if it differs, or a comment. Unless noted, calls come from the whole dose curve; as a rule, active = well fitted curve in the direction sought with a large enough effect; inconclusive = small, poorly fitted or top-dose-only effect, or another doubt; inactive = no such curve, though single readings can be large; an effect the other way counts as inactive or inconclusive.

Screening Cc1ccc(S(=O)(=O)N2CCOCC2)cc1NC(=O)CN1CCN(c2ccc(O)cc2)CC1 returned D3 antag 8, S2 tox inactive, DRD3 agonist 3, ATXN2 expr inh 2%, HepG2 tox 16% and TGFb inhibitor -8%.
For CCOc1c(Cl)cc(C(=O)N(Cc2ccc(N(C)C)cc2)Cc2ccco2)cc1Cl the results were DRD3 agonist -5 and HepG2 tox -30%.
COc1cc(NC(=O)c2cc([N+](=O)[O-])ccc2NC(=O)CNCc2ccccn2)cc(OC)c1 was read as D3 antag 19, S2 tox inactive, DRD3 agonist 34*, ATXN2 expr inh 1%, HepG2 tox -3% and TGFb inhibitor inconclusive.
For CCOc1ccc(Nc2ccc([N+](=O)[O-])c3nonc23)cc1 the results were D3 antag -67*, S2 tox inconclusive, DRD3 agonist -16, HepG2 tox -59% and TGFb inhibitor inconclusive.
`O=C(NCCN1CCN(c2ccccc2)CC1)c1ccc(NC(=O)C2CCCO2)cc1` (configuration not stated) gave D3 antag -15, S2 tox inactive, DRD3 agonist 70*, ATXN2 expr inh -6%, HepG2 tox -19% and TGFb inhibitor -14%.
`S=C1NCCN1CC1CCN(CCC23CC4CC(CC(C4)C2)C3)CC1` gave D3 antag -16, S2 tox inactive, DRD3 agonist -40, ATXN2 expr inh 0%, HepG2 tox -5% and TGFb inhibitor 1%.
`COc1cc(/C=N/NC(=O)c2cc(-c3cccc(Br)c3)nc3ccccc23)cc(OC)c1O` gave D3 antag 7, S2 tox inactive, DRD3 agonist 32*, ATXN2 expr inh -24%, HepG2 tox -16% and TGFb inhibitor inconclusive.
`Cc1nc2c(-c3ccc(F)cc3)c(C)nn2c(C)c1CCC(=O)NCc1cccc(Cl)c1` gave S2 tox inactive, DRD3 agonist -3, ATXN2 expr inh 2%, HepG2 tox 3% and TGFb inhibitor -17%.
Screening CCOC(=O)[C@@H]1[C@H]2COc3ccc(Br)cc3[C@@H]2N2C(=O)N(c3ccc(Br)cc3)C(=O)[C@]12C returned D3 antag 4, S2 tox inactive, DRD3 agonist 7, ATXN2 expr inh -2%, HepG2 tox 1% and TGFb inhibitor 7.1µM*.
For COc1ccccc1C1CCN(Cc2ccc(Cl)c(Cl)c2)CC1 the results were D3 antag -79*, S2 tox inactive, DRD3 agonist -49, ATXN2 expr inh -7%, HepG2 tox 20% and TGFb inhibitor 7%.
Screening O=C(COc1ccccc1Cl)N(Cc1ccco1)Cc1ccco1 returned DRD3 agonist 1, HepG2 tox -16% and TGFb inhibitor -2%.
CCOC(=O)N1CCN(S(=O)(=O)c2ccc(C(=O)Nc3sc4c(c3C(N)=O)CC(C)(C)NC4(C)C)cc2)CC1 was read as D3 antag -6, S2 tox inactive, DRD3 agonist -1, ATXN2 expr inh 4%, HepG2 tox -2% and TGFb inhibitor -3%.
Screening CCCn1ccc2c(OCC(=O)NCc3ccccc3Cl)cccc2c1=O returned S2 tox inconclusive, DRD3 agonist 4, ATXN2 expr inh -26%, HepG2 tox -35% and TGFb inhibitor -30%.
Screening Cc1ccc(C2(C)NC(=O)N(CC(=O)N3CCN(S(=O)(=O)c4cccs4)CC3)C2=O)cc1 (configuration not stated) returned D3 antag -53*, S2 tox inactive, DRD3 agonist 1, ATXN2 expr inh 5%, HepG2 tox -14% and TGFb inhibitor 4%.
`Cc1cc(C(=O)Nc2ccccc2-c2nc(CNC(=O)c3cc4ccccc4cn3)c(C)o2)c(C)o1` gave S2 tox inactive.
For COc1ccc(/C=C/C(=O)O)cc1S(=O)(=O)NCc1ccccc1 the results were D3 antag -17, S2 tox inactive, DRD3 agonist 36*, ATXN2 expr inh -11%, HepG2 tox 0% and TGFb inhibitor 9%.
For COc1cccc(NC(=O)Cc2c(O)c3ccccc3[nH]c2=O)c1 the results were D3 antag -11, S2 tox inactive, DRD3 agonist -4, ATXN2 expr inh -5%, HepG2 tox 1% and TGFb inhibitor 0%.
Screening C[C@@H]1[C@H](C)CC[C@]2(C(=O)O)CC[C@]3(C)C(=CC[C@@H]4[C@@]5(C)CC[C@H](O)C(C)(C)[C@H]5CC[C@]43C)[C@@H]12 returned ATXN2 expr inh 56µM*.
`COc1ccccc1Cc1c(C2CCCCC2)nc2ccc(Cl)cn12` gave D3 antag inconclusive, S2 tox inconclusive, DRD3 agonist -15, ATXN2 expr inh inconclusive, HepG2 tox 18µM* and TGFb inhibitor inconclusive.
Screening O=C(NCCN1CCCCC1)Nc1ccc(F)c(Cl)c1 returned D3 antag inconclusive, S2 tox inactive, DRD3 agonist -15, ATXN2 expr inh -5%, HepG2 tox -1% and TGFb inhibitor 1%.
Cn1c(=O)oc2cc(S(=O)(=O)NC(Cc3ccccc3)C(=O)Nc3ccc(F)c(Cl)c3)ccc21 (configuration not stated) was read as S2 tox inactive, DRD3 agonist 0, ATXN2 expr inh -13%, HepG2 tox -22% and TGFb inhibitor 4%.
For CCc1n[nH]c(=S)n1/N=C/c1cc(OC)cc([N+](=O)[O-])c1O the results were D3 antag -94*, S2 tox inactive, DRD3 agonist -27, ATXN2 expr inh -20%[11.3 µM], HepG2 tox -20% and TGFb inhibitor -1%.
Screening O=C(NCc1cccnc1)c1ccc(Br)s1 returned D3 antag -1, S2 tox inactive, DRD3 agonist 3, ATXN2 expr inh 6%, HepG2 tox 12% and TGFb inhibitor 10%.
Screening O=C(c1ccco1)N1CCN(CCCCOc2ccc(F)cc2)CC1 returned D3 antag 2, S2 tox inactive, DRD3 agonist 66*, ATXN2 expr inh -6%, HepG2 tox 20% and TGFb inhibitor -10%.
C=CC[C@@H](CC(=O)N(CCO)Cc1ccccc1)C(=O)N[C@H](COC(=O)[C@@H](CC=C)CC(=O)OC(C)(C)C)C(C)(C)C was read as D3 antag -9, S2 tox 28µM*, DRD3 agonist -31, ATXN2 expr inh inconclusive, HepG2 tox -15% and TGFb inhibitor -30%.
CN(Cc1ccccc1)C(c1ccnc2ccccc12)c1nnnn1-c1ccc2c(c1)OCCO2 (configuration not stated) was read as D3 antag -11, S2 tox inconclusive, DRD3 agonist 50* and ATXN2 expr inh inconclusive.
Screening CCN1CCC(N(Cc2cccc(OC)c2)C(=O)Nc2cccc(C)c2C)CC1 returned S2 tox inconclusive, DRD3 agonist -8, ATXN2 expr inh -9%, HepG2 tox -19% and TGFb inhibitor -1%.
